CRFR2-BP ag: agonists of human CRF-binding protein/CRF-R2 receptor complex. HEK293 CRF-R2/CRF-BP, calcium dye fluorescence (FLIPR); percent of saturating CRF peptide response. activation, % at 13.2 µM. 0.46% of 350,000 active;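 active means activation of at least 50%, plus an integration ratio under a set limit after plate pattern correction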
NTR1 agonist: NTR1 (human) agonism. AID 493036. NTR1-U2OS beta-arrestin-GFP spot imaging, agonist mode. activation, % at 20 µM. 0.17% of 330,000 active;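 active means activation at or above 40% of the spot to cytoplasm intensity ratio, with at least 20 cells analyzed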
Target sequence (P30989 whole entry, looked up): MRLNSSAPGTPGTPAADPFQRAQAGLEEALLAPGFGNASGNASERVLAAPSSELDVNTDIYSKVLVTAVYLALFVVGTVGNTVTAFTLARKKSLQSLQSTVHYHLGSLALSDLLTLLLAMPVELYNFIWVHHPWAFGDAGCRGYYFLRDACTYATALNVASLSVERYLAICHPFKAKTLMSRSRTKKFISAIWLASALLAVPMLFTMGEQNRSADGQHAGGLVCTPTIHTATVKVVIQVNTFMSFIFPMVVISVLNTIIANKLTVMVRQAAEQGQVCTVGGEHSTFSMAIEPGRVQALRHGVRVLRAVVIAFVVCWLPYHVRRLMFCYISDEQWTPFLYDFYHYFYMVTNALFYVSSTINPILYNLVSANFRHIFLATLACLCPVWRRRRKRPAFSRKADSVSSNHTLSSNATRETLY
CRFBP-R2 block: CRF-BP/CRF-R2 complex antagonism. inhibition, % at 11.8 µM. HEK293 CRF-R2/CRF-BP, CRF-induced calcium fluorescence. AID 588475. 0.59% of 350,000 active;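 active means inhibition of the ligand-induced calcium signal above about 50% at the single tested concentration, limit read from the data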
V-ATPase pH: regulators of yeast V-ATPase proton transport; S. cerevisiae, pHLuorin cytosolic pH fluorescence; response, % at 10 µM; 0.37% of 350,000 active; AID 504577; in the data active means response mostly above about 7.3%, no sharp cut-off; inactive means mostly below about 5.4%; further: actives read high
Each line names hits and unclear results; the compound was inactive in the other large screens. In the library only some 1.5% were active in any assay of this set; here they are far more common.

Cc1ccccc1C(=O)N/N=C/c1ccc([N+](=O)[O-])s1	none
CCc1cccc(C)c1NC(=S)N1CCCCC1c1cccnc1 (stereo unspecified)	CRFR2-BP ag 54
CC(Oc1ccc(F)cc1)C(=O)Nc1ccc(S(=O)(=O)NC2=NCCCCC2)cc1 (stereo unspecified)	none
O=c1ccc(-c2ccccc2)no1	none
N#Cc1c(NC(=O)C2CC=CCC2C(=O)O)sc2c1CCCCCC2 (stereo unspecified)	none
COc1ccccc1NC(=S)NC(=O)Cc1ccc(Cl)cc1	CRFR2-BP ag 63
COc1ccc(C(=O)/C=C/c2ccc(N(C)C)cc2)c(OC)c1	CRFR2-BP ag 103
O=C(COC(=O)c1cccs1)Nc1cccc(S(=O)(=O)NC2=NCCCCC2)c1	none
O=C(COC(=O)c1cc(S(=O)(=O)N2CCOCC2)ccc1F)NCc1ccc2c(c1)OCO2	none
CSCCC(NC(=O)c1ccco1)C(=O)NCc1ccc2c(c1)OCO2 (stereo unspecified)	none
Cc1[nH]c2ccccc2c1SCCNC(=O)c1ccc(S(=O)(=O)N2CCCC2)cc1	CRFBP-R2 block 114
CCC(=O)NCCC(c1ccco1)c1ccccc1OC (stereo unspecified)	none
O=C(O)c1ccc(Nc2nc(-c3cc4ccccc4oc3=O)cs2)cc1O	CRFR2-BP ag 61
CCN(CC(=O)Nc1ccc(OC)cc1)C(=O)c1ccc2c(=O)n3c(nc2c1)CCC3	none
CCCn1nc([N+](=O)[O-])c(C(C#N)c2nc3ccccc3s2)c(Cl)c1=O (stereo unspecified)	CRFBP-R2 block 69
CC(C)c1ccc(S(=O)(=O)N2CCN(CC(O)CN3CCOCC3)CC2)cc1 (stereo unspecified)	none
O=C(CN1C(=O)CSc2ncccc21)Nc1cccc(Cl)c1	none
CN(C)c1ccc(/C=C/C(=O)c2ccc3c(c2)OCO3)cc1	CRFR2-BP ag 135
CC1Sc2ccc(S(=O)(=O)N3CCC(C(=O)NCC(C)c4ccccc4)CC3)cc2NC1=O (stereo unspecified)	CRFBP-R2 block 53
CCN1CCN(c2ccc(S(=O)(=O)N3CCOCC3)cc2NC(=O)c2cc(Cl)nc3ccccc23)CC1	CRFBP-R2 block 82
O=C(Nc1cc(Cl)ccc1O)C1CC(c2ccccc2Cl)=NO1 (stereo unspecified)	none
CCOc1ccccc1NC(=O)CCS(=O)(=O)c1ccc2c(c1)CCN2C(C)=O	none
Cn1c(=O)c([N+](=O)[O-])c(Cl)c2ccccc21	V-ATPase pH 32 (no result: NTR1 agonist)
COc1cc2[nH]c3c(=O)n4c(nc3c2cc1OC)SCCC4	CRFBP-R2 block 93
COc1ccc(C2Nc3ccc(Br)cc3C(c3ccccc3)N2CC(=O)O)cc1 (stereo unspecified)	CRFBP-R2 block 87
O=C(O)C1CC(=O)N(CCOc2ccccc2)C1 (stereo unspecified)	CRFBP-R2 block 63
Nc1nc(Nc2ccccc2Cl)cc(=O)[nH]1	CRFBP-R2 block 100
Nc1nc(SCc2ccccc2Cl)nc2nc3c(cc12)CCCC3	none
CCOC(=O)C1(CC2CCCCO2)CCN(Cc2nccn2-c2ccc(OC)cc2)CC1 (stereo unspecified)	CRFBP-R2 block 52
O=c1c([N+](=O)[O-])cn(Cc2ccccc2)c(=O)n1Cc1ccccc1	CRFR2-BP ag 56.1 (no result: NTR1 agonist)
COc1ccc(CC(=O)NC(=S)Nc2cccc(C)c2)cc1	CRFR2-BP ag 58
O=C(NC(=S)NNC(=O)c1cccs1)c1ccc(Br)o1	CRFR2-BP ag 71
CCCSc1n[nH]c(NC(C)=O)n1	CRFBP-R2 block 56.1
COc1ccc(NC(C)=O)cc1NC(=O)CN1CCN(S(=O)(=O)c2ccc(C(C)C)cc2)CC1	V-ATPase pH 19
CC(COc1ccc(/C=C/c2ccccc2)cc1)[N+](C)(C)C (stereo unspecified)	none
O=C(NC1CCCC1)C1CCC(CNS(=O)(=O)c2ccccc2)CC1 (stereo unspecified)	none
CC(OC(=O)c1ccc(S(=O)(=O)NCc2ccco2)cc1)C(=O)Nc1ccc(Cl)cn1 (stereo unspecified)	CRFR2-BP ag 99
CCCC(=NCc1ccccc1)C1=C(O)C(C(=O)OC)C(C)(C)CC1=O (stereo unspecified)	none
Cc1ccc(S(=O)(=O)n2nnc3ccccc32)c(C)c1C	CRFBP-R2 block 93
COc1ccc(OC)c(N(CC(=O)N2CCN(Cc3ccccc3)CC2)S(C)(=O)=O)c1	none
Nc1nc(-c2ccc(Cl)cc2)nn1C(=O)c1cccnc1	V-ATPase pH 20
COc1ccccc1NS(=O)(=O)c1ccc(C(=O)NCC(c2ccco2)N2CCCCC2)cc1 (stereo unspecified)	none (no result: NTR1 agonist)
CC1=CC(=O)C(C(C)C)=C/C1=N/OS(=O)(=O)c1ccccc1	CRFR2-BP ag 51
CCc1ccc(N=C2NC(=O)/C(=C/c3cc(OC)c(O)c(OC)c3)S2)cc1	none
CCOc1ccc(NC(=O)CN(C)C(=O)c2ccc(C)o2)cc1OCC	none
COCCNC(=O)Cn1cc(/C=N/NC(=O)c2ccc(Oc3ccc(O)cc3)cc2)c2ccccc21	none
O=C(CSc1nnc2ccc(-c3ccc(F)cc3)nn12)N1CCCC1	V-ATPase pH 19.7
CCOc1ccc(-n2c(SCc3ccc([N+](=O)[O-])cc3)nnc2-c2ccc(OC)cc2)cc1	CRFBP-R2 block 52.6
Cc1cc(N2CCCC2)ccc1/C=C1\NC(=S)N(C)C1=O	CRFR2-BP ag 169.5
Cc1cc(OCC(=O)C(C)(C)C)c2c(-c3ccccc3)cc(=O)oc2c1	none
Cc1ccccc1CC(=O)Nc1sc(C(C)C)cc1C(=O)N1CCOCC1	none
O=C(NCC(c1ccccc1Cl)N1CCCC1)C1CCN(C(=O)Nc2ccccc2)CC1 (stereo unspecified)	none
CN(C)c1ccc(C(=O)C=Cc2ccc([N+](=O)[O-])cc2)cc1	none (no result: NTR1 agonist)
CC1=CC(=O)C=C(C)C1=NOS(=O)(=O)c1ccccc1	none (no result: NTR1 agonist)
O=c1ccc2cc(S(=O)(=O)NCc3ccccc3)ccc2[nH]1	CRFBP-R2 block 99
N#CC1=C(N)SC(N)=C(C#N)C1c1ccc(C(F)(F)F)cc1	none (no result: CRFR2-BP ag, CRFBP-R2 block, V-ATPase pH)
CCC(=O)Nc1cccc(-n2nnnc2SCC(=O)N2CCCCC2)c1	CRFR2-BP ag 89
CCOc1cc(C)ccc1OCc1nnc(SCC(=O)c2cccc([N+](=O)[O-])c2)n1C	CRFBP-R2 block 56.0
CCN(CC)C(=O)c1c[nH]c2ccc(S(=O)(=O)Nc3cc(C)cc(C)c3)cc2c1=O	CRFR2-BP ag 125
COc1ccc(N2Cc3cccc(C(=O)NC(C)CCc4ccco4)c3C2=O)cc1 (stereo unspecified)	none
O=C(Cc1ccccc1F)NCC1(N2CCOCC2)CCCCC1	none
Cc1ccc(CCN2CC(C(=O)NC3CCC(C)CC3)CC2=O)cc1 (stereo unspecified)	none (no result: NTR1 agonist, V-ATPase pH)
CC(C)CC1NC(=O)N(CC(=O)Nc2cc(S(=O)(=O)N3CCOCC3)ccc2Cl)C1=O (stereo unspecified)	none
Cc1nc2ccccc2n1-c1ccccc1	none
COc1ccc(/C=C2/CCC(CN3CCOCC3)C2=O)cc1 (stereo unspecified)	CRFBP-R2 block 57.3 (no result: NTR1 agonist)
O=C(O)c1ccc(-c2ccc(/C=c3/sc4nc5ccccc5n4c3=O)o2)cc1Cl	CRFR2-BP ag 118
O/N=C/c1cccnc1Sc1ccccc1	none
CC(C)CC1C(C#N)=C(N)SC(N)=C1C#N	CRFR2-BP ag 50
CC(=O)Nc1nc2n(n1)C(c1ccc(F)cc1)C=C(c1ccccc1)N2 (stereo unspecified)	CRFR2-BP ag 75
CCOc1ccc(S(=O)(=O)n2nnc3ccccc32)cc1C	none (no result: V-ATPase pH)
CCN(CC)C(=S)Sc1c(-c2ccccc2)c2cc(Cl)ccc2[nH]c1=O	CRFR2-BP ag 70.7
